Assay results as given in PubChem BioAssay (Tox21).
Values joined by “and” are separate entries in the source; they are usually repeats but may differ in a detail not shown here. Identical values can stand only once. Results filed as inconclusive are left out. Unmarked numbers belong to inactive results. Active and inactive are the calls of the source. The call rests on the fitted dose curve; in most records, active means well fitted cell-killing curve with a large enough effect in the repeat runs; inconclusive means weak or mixed curves, or effect the other way; inactive means flat fitted curve, though single readings scatter.
On the % scale 0 is the no-effect control and ±100 the full control effect; potency means the concentration at half of the fitted maximal effect.

Experiment: qHTS RealTime-Glo MT Cell Viability Assay in HEK293 cells - 40 hour (AID 1224874); further: nearly all actives have a fitted effect of over 50% in size
Conditions: RealTime-Glo luminescence; max response: active compounds read low
From the text: U.S. Tox21 Program National Center for Advancing Translational Sciences [NCATS] NIH Chemical Genomics Center [NCGC] U.S. Environmental Protection Agency [EPA] National Institutes of Environmental Health Sciences [NIEHS] National Toxicology Program [NTP] U.S. Food and Drug Administration [FDA] Tox21 Assay Overview: Measure of cell viability is critical in the cell-base assay. Analysis of cell viability is necessary for the characterization of cell responses to cytotoxic drugs and environmental stress. A RealTime-Glo MT Cell Viability Assay to monitor cell viability in real time of continues cell culture during 40 hours of compound treatment was used to screen Tox21 10K library compounds in Hek293 cells. The RealTime-Glo MT Cell Viability Assay is a nonlytic, homogeneous, bioluminescent method to measure cell viability in real time using a simple, plate-based method. The assay involves adding NanoLuc luciferase and a cell-permeant prosubstrate to cells in culture. Viable cells reduce the proprietary prosubstrate to generate a substrate for NanoLuc luciferase. This substrate diffuses from cells into the surrounding culture medium, where it is rapidly used by the NanoLuc Enzyme to produce a luminescent signal. The signal correlates with the number of viable cells, making the assay well suited for cytotoxicity studies.
Tox21 Assay Protocol Summary: The mixture of Hek293 cell suspension and reagents were dispensed at 600cells/6 ul/well in 1536-well tissue culture treated black solid bottom plates using a Multidrop dispenser. After the assay plates were incubated at a 37 C/5% CO2 incubator for 5 hours, 23 nL of compounds dissolved in DMSO, positive and negative controls was transferred to the assay plate by a pintool work station. The plates were incubated at 37 C for 40 hours. The luminescence intensity were measured at 0h, 8h, 16h, 24h, 32h and 40h time points using ViewLux plate reader during compound treatment.
Molecule `CCC(C)c1cccc(C(C)CC)c1O` (stereo not given) has a max response of -7.36%.
`Oc1ccc([C@H]2CNCc3c2ccc(O)c3O)cc1O` showed a max response of -21.9%.
With `O=c1c2ccccc2c(=O)c2c1cc(Cl)c1[nH]c3c([nH]c12)c(Cl)cc1c(=O)c2ccccc2c(=O)c13` the max response was 12.8%.
In the case of `CCOC(=O)Cc1ccccc1`, the max response is reported as 17.4%.
For `CCC(C)Nc1c([N+](=O)[O-])cc(C(C)(C)C)cc1[N+](=O)[O-]` (stereo not given), the max response was -8.53%.
Molecule `CCC1(CC)C(=O)N=C(O)NC1=O` has a max response of -0.914%.
Molecule `COc1cnc(OC)n2nc(NS(=O)(=O)c3c(OCC(F)F)cccc3C(F)(F)F)nc12` has a max response of 16.5%.
`COP(=S)(NC(C)C)Oc1ccc(C)cc1[N+](=O)[O-]` (stereo not given) showed a max response of -12.5%.
With `CCCCCCC[CH2][Sn]([Cl])([Cl])[CH2]CCCCCCC` the max response was -19.1%.
In the case of `Cc1cc(C2CC2)nc(Nc2ccccc2)n1`, the Potency is reported as 21.9 µM (active).
For `N#Cc1sc2c(=O)c3ccccc3c(=O)c=2sc1C#N`, the Potency was 17.4 µM (active).
For `O=C(O)[C@H](O)[C@@H](O)C(=O)O`, the max response was 5.57%.
For `CCCCN(CCCC)C(=S)S`, the max response was -4.16%.
`ClC(Cl)C(Cl)(Cl)Cl` showed a max response of 0.191%.
Work on `CCn1cc[n+](C)c1` (tested in a mixture with another compound) yielded a max response of -0.353%.
With `Cc1cnc2c(C(=O)O)c(Cl)ccc2c1` the max response was 3.08%.
With `N#Cc1ccc(N(CC(N)=O)CC(F)(F)F)cc1C(F)(F)F` the max response was 0.171%.
For `COc1nc(C)nc(NC(=O)NS(=O)(=O)c2ccccc2Cl)n1`, the max response was 1.45%.
`CCNS(=O)(=O)C(F)(F)C(F)(F)C(F)(F)C(F)(F)C(F)(F)C(F)(F)C(F)(F)C(F)(F)F` gave a max response of 23.4%.
`N#CSCc1ccccc1` gave a max response of -24.3%.
In the case of `CCCCCCCc1ccc(O)cc1`, the Potency is reported as 21.9 µM (active).
Work on `CCN(CC)C(=O)N[C@@H]1C=C2c3cccc4[nH]cc(c34)C[C@@H]2N(C)C1` yielded a max response of -0.723%.
`COc1ccc2c3c1O[C@H]1[C@H](O)CC[C@H]4[C@@H](C2)N(C)CC[C@@]341` gave a max response of -1.3%.
`CC(Cc1ccc2c(c1)OCO2)NO` (stereo not given) gave a max response of 0.458%.
For `CC[C@H](C)[C@H]1O[C@]2(C=C[C@@H]1C)C[C@@H]1C[C@@H](C/C=C(\C)[C@@H](O[C@H]3C[C@H](OC)[C@@H](O[C@H]4C[C@H](OC)[C@@H](NC)[C@H](C)O4)[C@H](C)O3)[C@@H](C)/C=C/C=C3\CO[C@@H]4[C@H](O)C(C)=C[C@@H](C(=O)O1)[C@]34O)O2`, the Potency was 4.36 µM (active).
For `O=C1C2(Cl)C3(Cl)C4(Cl)C(Cl)(Cl)C5(Cl)C3(Cl)C1(Cl)C5(Cl)C24Cl` (stereo not given), the Potency was 13.6 µM (active) and 37.3 µM (active).
With `O=[N+]([O-])c1ccccc1-c1ccccc1` the max response was 4.62%.
With `CCOP(=O)(OCC)Oc1cc(C)nc(C(C)C)n1` the max response was 1.52%.
In the case of `O=S1OCC2C(CO1)C1(Cl)C(Cl)=C(Cl)C2(Cl)C1(Cl)Cl` (stereo not given), the Potency is reported as 21.9 µM (active) and 38.9 µM (active).
With `CC(Cc1ccc(OCC(=O)O)cc1)NCC(O)c1csc(C(F)(F)F)n1` (stereo not given) the max response was -5.31%.
In the case of `CCc1cccc(C)c1N(C(=O)CCl)[C@@H](C)COC`, the max response is reported as -25.5%.
Work on `CNC(=O)Oc1cc(C)cc(C(C)C)c1` yielded a max response of 5.9%.
In the case of `O=C(CCCCl)c1ccc(F)cc1`, the max response is reported as -0.41%.
In the case of `C=C(C)C(=O)[O][Sn]([CH2]CCC)([CH2]CCC)[CH2]CCC`, the Potency is reported as 0.245 µM (active).
Work on `COc1ccc2c(c1OC)C(=O)O[C@@H]2[C@H]1c2cc3c(cc2CCN1C)OCO3` yielded a max response of 1.56%.
Work on `CC(=O)O.CC(=O)O.CC(=O)O.CC(=O)O.CC(=O)O.CC(=O)O.CC(=O)O.O.O.[Cr].[Cr].[Cr]` yielded a max response of 2.64%.
With `O=C(N[C@H]1N=C(c2ccccc2F)c2cccc3c2N(CC3)C1=O)c1cc2ccccc2[nH]1` the max response was -4.67%.
For `CNC(C)(C)Cc1ccccc1`, the max response was 6.36%.
For `Fc1ccc(C(OCCN2CCN(CCCc3ccccc3)CC2)c2ccc(F)cc2)cc1`, the Potency was 9.52 µM (active).
`CC(C)Br` showed a max response of -13.8%.
